In PubChem BioAssay AID1159580 (chemical genetic matrix, 2015):
Where “and” joins values, the source holds several entries; their conditions need not be identical. Identical values can stand only once. Screen size: about 5,500 compounds; about 2,000 (36%) were called active. Not shown: some 18% with an inconclusive outcome. Rule as the data show it: active = normalized growth mostly below about 0.91 (no sharp cut-off); inconclusive = no clear call, values can overlap the other calls; inactive = mostly above about 0.92. This is one part of the list.

Assay: chemical genetic growth profiling, strain panel (AID 1159580);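 also: tested at 20 µM; growth read once vehicle control cultures reached saturation at 30 °C; 1 = growth at the plate median or of vehicle wells; lower values mean less growth of the strain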
Conditions: S. cerevisiae deletion strains, growth OD

Measured: normalized growth

COC1=CC(=O)C[C@@H](C)[C@]12Oc1c(Cl)c(OC)cc(OC)c1C2=O
inactive: locus YAL013W, strain DEP1, hits give low values 1.02 | locus YAL021C, strain ccr4, hits give low values 1.01 | locus YAL026C, strain drs2, hits give low values 0.989 | locus YAL030W, strain snc1, hits give low values 0.988 | locus YBL061C, strain skt5, hits give low values 0.972 | locus YBR009C, strain hhf1, hits give low values 0.937 | locus YBR021W, strain FUR4, hits give low values 1 | locus YBR023C, strain chs3, hits give low values 0.978 | locus YBR171W, strain sec66, hits give low values 0.961 | locus YBR229C, strain ROT2, hits give low values 0.954 | locus YBR231C, strain swc5, hits give low values 1 | locus YBR279W, strain paf1, hits give low values 0.987 | locus YCL011C, strain gbp2, hits give low values 0.963 | locus YCL016C, strain dcc1, hits give low values 0.958 | locus YCL029C, strain bik1, hits give low values 0.987 | locus YCL061C, strain MRC1, hits give low values 1 | locus YCL069W, strain vba3, hits give low values 0.979 | locus YCR088W, strain abp1, hits give low values 0.979 | locus YDL005C, strain med2, hits give low values 0.996 | locus YDL035C, strain GPR1, hits give low values 0.95 | locus YDL040C, strain nat1, hits give low values 0.995 | locus YDL074C, strain BRE1, hits give low values 1.02 | locus YDL101C, strain DUN1, hits give low values 1 | locus YDL134C, strain PPH21, hits give low values 0.97 | locus YDL185W, strain tfp1, hits give low values 0.972 | locus YDL192W, strain arf1, hits give low values 0.988 | locus YDR001C, strain nth1, hits give low values 0.982 | locus YDR069C, strain doa4, hits give low values 0.991 | locus YDR101C, strain arx1, hits give low values 0.992 | locus YDR137W, strain rgp1, hits give low values 0.954 | locus YDR150W, strain NUM1, hits give low values 0.996 | locus YDR159W, strain sac3, hits give low values 1.02 | locus YDR162C, strain NBP2, hits give low values 0.932 | locus YDR195W, strain ref2 1.03 | locus YDR297W, strain sur2, hits give low values 1 | locus YDR318W, strain mcm21, hits give low values 0.988 | locus YDR334W, strain swr1, hits give low values 0.993 | locus YDR335W, strain msn5, hits give low values 0.986 | locus YDR388W, hits give low values 1 | locus YDR392W, strain spt3, hits give low values 0.907 | locus YDR502C, strain sam2, hits give low values 0.999 | locus YEL003W, strain gim4, hits give low values 0.986 | locus YEL037C, strain rad23, hits give low values 0.984 | locus YEL061C, strain CIN8 (second series), hits give low values 0.977 | locus YEL061C, strain CIN8, hits give low values 0.996 | locus YER015W, strain faa2, hits give low values 0.971 | locus YER016W, strain bim1, hits give low values 0.971 | locus YER110C, hits give low values 0.989 | locus YER111C, strain swi4, hits give low values 0.979 | locus YER155C, strain BEM2 (second series), hits give low values 1.01 | locus YER155C, strain BEM2, hits give low values 1.01 | locus YER167W, strain BCK2, hits give low values 0.981 | locus YFR010W, strain ubp6, hits give low values 0.987 | locus YGL078C, strain dbp3, hits give low values 0.987 | locus YGL086W, strain mad1, hits give low values 0.994 | locus YGL167C, strain pmr1, hits give low values 0.97 | locus YGL173C, strain kem1, hits give low values 0.984 | locus YGL227W, strain vid30, hits give low values 0.978 | locus YGL240W, strain doc1, hits give low values 1.01 | locus YGL248W, strain PDE1, hits give low values 1.01 | locus YGL253W, strain hxk2, hits give low values 0.994 | locus YGR078C, strain PAC10, hits give low values 1.01 | locus YGR135W, strain pre9, hits give low values 1.01 | locus YGR229C, strain SMI1, hits give low values 0.978 | locus YGR252W, strain gcn5, hits give low values 0.992 | locus YHR013C, strain ard1, hits give low values 0.975 | locus YHR027C, strain rpn1, hits give low values 0.975 | locus YHR030C, strain SLT2, hits give low values 0.988 and 1.01 | locus YHR079C, strain IRE1 (second series), hits give low values 0.995 | locus YHR079C, strain IRE1, hits give low values 1.01 | locus YHR094C, strain hxt1, hits give low values 0.988 | locus YHR129C, strain ARP1, hits give low values 0.996 | locus YHR142W, strain chs7, hits give low values 0.934 | locus YHR200W, strain rpn10, hits give low values 0.983 | locus YIL066C, strain RNR3, hits give low values 0.937 | locus YIL073C, strain SPO22, hits give low values 0.997 | locus YIL125W, strain kgd1, hits give low values 0.986 | locus YIR030C, strain dcg1, hits give low values 1.01 | locus YJL092W, strain hpr5, hits give low values 0.987 | locus YJL095W, strain BCK1 (second series), hits give low values 0.977 | locus YJL095W, strain BCK1, hits give low values 1.06 and 1.01 | locus YJL115W, strain asf1, hits give low values 0.981 | locus YJL129C, strain trk1, hits give low values 0.964 | locus YJL134W, strain LCB3, hits give low values 0.987 | locus YJL154C, strain vps35, hits give low values 0.983 | locus YJL164C, strain tpk1, hits give low values 0.964 | locus YJL166W, strain qcr8, hits give low values 1 | locus YJL168C, strain set2, hits give low values 0.989 | locus YJL187C, strain SWE1 (second series), hits give low values 1.03 | locus YJL187C, strain SWE1, hits give low values 0.983 | locus YJR043C, strain POL32, hits give low values 0.964 | locus YJR066W, strain TOR1, hits give low values 0.969
